Results published in ChEMBL document CHEMBL2218924, “A broad activity screen in support of a chemogenomic map for kinase signalling research and drug discovery” (Biochem J, 2013).

target: RAC-gamma serine/threonine-protein kinase (Homo sapiens) (UniProt Q9Y243); conditions: at 10 µM
Sequence (Q9Y243 whole entry): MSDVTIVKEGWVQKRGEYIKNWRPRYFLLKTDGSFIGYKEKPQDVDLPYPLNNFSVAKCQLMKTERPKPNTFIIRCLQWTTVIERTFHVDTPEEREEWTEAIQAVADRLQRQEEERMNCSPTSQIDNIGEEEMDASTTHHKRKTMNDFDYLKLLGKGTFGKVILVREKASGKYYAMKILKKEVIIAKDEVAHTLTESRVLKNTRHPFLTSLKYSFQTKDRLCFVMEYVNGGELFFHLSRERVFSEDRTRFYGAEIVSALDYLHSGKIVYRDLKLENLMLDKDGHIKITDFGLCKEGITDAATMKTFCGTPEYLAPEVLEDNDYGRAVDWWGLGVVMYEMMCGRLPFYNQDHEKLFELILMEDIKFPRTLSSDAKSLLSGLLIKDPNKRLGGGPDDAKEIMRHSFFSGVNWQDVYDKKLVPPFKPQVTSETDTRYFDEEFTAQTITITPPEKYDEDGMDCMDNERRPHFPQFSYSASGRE

Structure (SMILES)	residual activity [%]
C[S+]([O-])c1ccc(-c2nc(-c3ccc(F)cc3)c(-c3ccncc3)[nH]2)cc1 (centres undefined)	75
CCn1cnc2c(Nc3cccc(Cl)c3)nc(N[C@@H]3CCCC[C@@H]3N)nc21	61
COC(=O)[C@@]1(O)C[C@H]2O[C@]1(C)n1c3ccccc3c3c4c(c5c6ccccc6n2c5c31)C(=O)NC4	3
O=c1[nH]c2ccccc2n1C1CCN(Cc2ccc(-c3nc4cc5[nH]cnc5cc4nc3-c3ccccc3)cc2)CC1	69
O=C1c2ccccc2-c2nc3nnnn3nc21	100
O=[N+]([O-])/C=C/c1ccc2c(c1)OCO2	106
CC(C)[C@H](CO)Nc1nc(Nc2cccc(Cl)c2)c2ncn(C(C)C)c2n1	84
COc1cc2ncnc(Nc3ccc(OCc4ccccc4)cc3)c2cc1OC	103
COc1cc(OC)c(/C=C2\C(=O)Nc3ccccc32)c(OC)c1	80
CC(C)(C)c1cc(C=C(C#N)C#N)cc(Br)c1O	97
O=C1NC(=O)c2c1c1c3ccccc3n3c1c1c2c2ccccc2n1C1CCC3O1	84
N/C(=N\[N+](=O)[O-])N/N=C\c1ccc(-c2cccc([N+](=O)[O-])c2)o1	77
O=C1Nc2ccc3ncsc3c2/C1=C/c1c[nH]cn1	30
COc1ccc2c(c[n+](C)c3c4cc5c(cc4ccc23)OCO5)c1OC	63

target: Protein kinase C alpha type (Homo sapiens) (UniProt P17252); conditions: at 1 µM

Structure (SMILES)	residual activity [%]
C[S+]([O-])c1ccc(-c2nc(-c3ccc(F)cc3)c(-c3ccncc3)[nH]2)cc1 (centres undefined)	107
CCn1cnc2c(Nc3cccc(Cl)c3)nc(N[C@@H]3CCCC[C@@H]3N)nc21	89
COC(=O)[C@@]1(O)C[C@H]2O[C@]1(C)n1c3ccccc3c3c4c(c5c6ccccc6n2c5c31)C(=O)NC4	19
O=c1[nH]c2ccccc2n1C1CCN(Cc2ccc(-c3nc4cc5[nH]cnc5cc4nc3-c3ccccc3)cc2)CC1	104
O=[N+]([O-])/C=C/c1ccc2c(c1)OCO2	111
COc1cc2ncnc(Nc3ccc(OCc4ccccc4)cc3)c2cc1OC	117
CC(C)(C)c1cc(C=C(C#N)C#N)cc(Br)c1O	106
O=C1NC(=O)c2c1c1c3ccccc3n3c1c1c2c2ccccc2n1C1CCC3O1	96
O=C1Nc2ccc3ncsc3c2/C1=C/c1c[nH]cn1	67
COc1ccc2c(c[n+](C)c3c4cc5c(cc4ccc23)OCO5)c1OC	110
